We go through 30 sequences from the supplement of paper PMC11417369.

Whole data set: some 25,000 sequences, median “ln(normalized median fluorescence intensity)” near 9.7, cut for the highest 2% near 11. The list comes from a sample in which the highest values are over-represented; it also holds similar and randomly drawn sequences.

The assay concerns PfAP2-HC AP2 domain (GST-tagged). As to the kind of experiment: gcPBM binding intensity (ln(normalized median fluorescence intensity)); higher = stronger DNA binding. In a few lines: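 DNA-binding domains from P. falciparum, fused to GST and produced in E. coli, were put on an Agilent 4 × 180k double-stranded probe array for 1 h in 1× PBS holding 1% milk, 0.2 mg/ml BSA, 0.5% salmon testes DNA and 0.03% Triton X-100. Probes were primer-extended, 36 bp long and drawn from intergenic genomic regions, with negative controls included. After Alexa488 anti-GST antibody detection and a 488 nm scan, binding intensity was set as the highest Masliner-normalised natural-log median intensity across replicate spots of either probe orientation.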
As to “GAAATAGAGAAACACACACACATATATTTATGTATT [CACACA_site3967]”, the “gcPBM binding intensity (ln)” value was 10.4.
Consider “TACATGTATAAATAAGCACACATGTGGATATGTACA [CACACA_site93]”, for which the “gcPBM binding intensity (ln)” value is 10.
In the case of “ATGTATATGATTAAATGTACGTAAACAAATTTGTAA [XGTACX_site8174]”, the “gcPBM binding intensity (ln)” value turned out to be 9.81.
For “TGATCAGATAGACACACACACAAAAAAAAAAAAAAA [CACACA_site7805]” the value was 10.1.
In the case of “GTATGTATAATATACACACTCACAAGCATTCAAATA [CACACA_site267]” it was 9.76.
For the sequence “TACACAAGCAGACACACACACATATATATATATATA [CACACA_site1270]”, the “gcPBM binding intensity (ln)” value came to 10.2.
In the case of “AATAGTCGGGTGCATACACACCTTAAATATAATATA [CACACA_site8271]” it was 9.57; in that of “TTGGCATACAGACACACACACACACCCCCACATATA [CACACA_site590]”, 10.9; in that of “TATAAATATAAATACACACACACATCAATACAGATA [CACACA_site5850]”, 11.
As for “TAATTATGCAGACACACACACACACCCAACTAAAAA [CACACA_site2569]”, the “gcPBM binding intensity (ln)” value is 10.4.
For “TATGTGAATATAATCACACACAATACGGAAAGAGAC [CACACA_site7311]” the value was 11.2; for “GTATTACAACGACACACACACCTATATATCATAGTA [CACACA_site7877]”, 10.5.
In the case of “ATACATATGTATATTTGTACATATTAGACAATCTTA [XGTACX_site6706]” it was 9.37; in that of “CCCCTCGAAATAATTTGTACGAATATATTGTCTGTA [XGTACX_site8308]”, 9.68; in that of “TATTTTGTCATAGAACGTACTTATAAATATTTTTTT [XGTACX_site8424]”, 9.5.
In the case of “ATAAAATGCGCAAACACACACAAAAAAAAGATATAT [CACACA_site6875]” it was 10.2; in that of “TATTTTTTTCTTACTACACACATATATATGCTTTCC [CACACA_site4058]”, 10; in that of “TGGAAAATTATAAGGTGTACATATAAGCTATTATAT [XGTACX_site118]”, 9.63.
“TATAAACACCCATATAAACACACATACATACATACA [CACACA_site8791]”: the “gcPBM binding intensity (ln)” value was found to be 10.2.
For “TTTTAAATTTAATTTACACACTTTTCATAGCATTGA [CACACA_site3794]” the value was 9.61; for “TATATATATAAATACACACACACACCGATATATATA [CACACA_site5408]”, 10.5.
In the case of “AATCCTTACGAACACACACACACGAATAAATAAAAA [CACACA_site6363]” it was 10.8; in that of “AAATGTAAATTTATCCGTACATATATATATTTATAT [XGTACX_site7024]”, 9.73.
In the case of “AATATATTTTAATACACACACACATATATATATATA [CACACA_site5969]” it was 10.4; in that of “TAAATTTATAGACACACACACATATAAATAAATATA [CACACA_site6530]”, 10.8.
Turning to “GAATATAAACATATTACACACATCTATCTGTACATT [CACACA_site5114]”, the “gcPBM binding intensity (ln)” value turned out to be 9.97.
For “AAAAAAAAAAAACACACACACACACCCATATATAAA [CACACA_site1170]” the value was 11.1.
For “ATACATATATATATATGTACACACATTAATAAAAAA [XGTACX_site6874]” the value was 9.89; for “TCCTTATTTATATAATGTACTTTTTTTTTTCATTTT [XGTACX_site4275]”, 9.64.
In the case of “AAAAAAAAAAAACACACACACACACCGACAAAATAT [CACACA_site8411]” it was 10.8.
